Laboratory results: PubChem BioAssay (NCATS)
Calls of active or inactive are those of the source. Calls follow the shape of the dose curve; as a rule, active = well fitted activation curve with a large enough effect; inconclusive = small, poorly fitted or top-dose-only effect; inactive = no such curve, though single readings can be large or run the other way.

What follows are compounds tested against Cytochrome P450 3A4 (Homo sapiens) (UniProt P08684) (assay: qHTS Assay for Activators of Cytochrome P450 3A4 (AID 885; also: nearly all actives have a fitted effect of over 65% in size)). Conditions: recombinant CYP3A4, Luciferin-PPXE luminescence, 60 min; series mostly up to 57.1 µM; activity change, positive = activation: at the top concentration.
Cytochrome P450 3A4 (Homo sapiens), sequence (P08684 whole entry, looked up): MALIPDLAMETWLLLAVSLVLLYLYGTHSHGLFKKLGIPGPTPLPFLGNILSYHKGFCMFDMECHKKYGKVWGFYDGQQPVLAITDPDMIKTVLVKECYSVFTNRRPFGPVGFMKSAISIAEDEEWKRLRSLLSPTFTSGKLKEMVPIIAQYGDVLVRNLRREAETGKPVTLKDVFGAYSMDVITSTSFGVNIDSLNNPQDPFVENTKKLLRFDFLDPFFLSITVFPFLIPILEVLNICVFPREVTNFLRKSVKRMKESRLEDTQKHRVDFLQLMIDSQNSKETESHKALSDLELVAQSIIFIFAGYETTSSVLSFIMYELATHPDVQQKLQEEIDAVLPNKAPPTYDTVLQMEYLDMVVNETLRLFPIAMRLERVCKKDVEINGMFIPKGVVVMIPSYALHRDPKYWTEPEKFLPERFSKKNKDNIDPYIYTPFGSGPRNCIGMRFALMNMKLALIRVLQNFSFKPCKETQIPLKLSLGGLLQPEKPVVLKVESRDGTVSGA
Method: NIH Molecular Libraries Screening Centers Network [MLSCN]
NIH Chemical Genomics Center [NCGC]
The P450 gene superfamily is involved in the metabolism and clearance of xenobiotics. This assay used human CYP3A4 to measure the dealkylation of luciferin-6' phenylpiperazinylyl (Luciferin-PPXE; […]) to luciferin. The luciferin is then measured by luminescence after the addition of a luciferase detection reagent. Luciferin-PPXE concentration in the assay was equal to its KM for CYP3A4. Inhibitors and some substrates limit the production of luciferin, and decrease measured luminescence; activators increase the production of luciferin and luminescence.
NCGC Assay Protocol Summary:
Two uL of enzyme and substrate mix (final concentrations: 20nM CYP3A4, 25uM Luciferin-PPXE, 200mM KPO4) were dispensed into a white, solid bottom 1536-well microtiter plate. 23nL of compound was transferred by a pin tool. The plate was incubated at RT for 10 min. Two uL of an NADPH regeneration solution (Promega supplied reagent) was dispensed and the reaction was allowed to continue for 60 min at RT. Then the reaction was stopped by reconstituted luciferin detection buffer. After another 20 min of incubation the plate was read on the ViewLux (Perkin Elmer) at 60 sec exposure and 2x2 binning. This protocol was carried out with Promega-Glo reagents and further information can be found at http://www.promega.com/tbs/tb325/tb325.pdf. Data were normalized to the to AC100 inhibition (57 uM ketoconazole).
Keywords: P450, CYP2D6, Luciferase, MLSMR, MLSCN, NIH Roadmap, qHTS, NCGC
Potency is read from the fitted curve at half-maximal effect.

Row | Structure (SMILES) | activity change, positive = activation | Potency
1 | CC[C@@H]1OC(=O)[C@@H](C)[C@H](O[C@H]2C[C@@](C)(OC)[C@@H](O)[C@H](C)O2)C(C)[C@H](O[C@H]2O[C@@H](C)C[C@@H](N(C)C)[C@@H]2O)[C@@](C)(O)C[C@H](C)C(=O)[C@@H](C)[C@H](O)[C@@]1(C)O (stereo not given in full) | -72.3% (inactive) | –
2 | Cc1ccc2c(c1)CC[C@H]1CC(=O)CC[C@@]21C | -80.7% (inactive) | –
3 | Cc1cc(=O)c2c(O)cc(O)c(C)c2o1 | -68.2% (inactive) | –
4 | COc1ccc(-c2c(O)c3c(OC)c4c(cc3oc2=O)OC(C)(C)C=C4)cc1 | -61.3% (inactive) | –
5 | C=C[C@](C)(O)CCC1C(=C)CCC2[C@@](C)(CO)CCC[C@@]12C (stereo not given in full) | -118% (inactive) | –
6 | C=CC(C1=CC(=O)C=CC1=O)c1ccccc1 (stereo not given) | -40.7% (inactive) | –
7 | COc1ccc2c(c1)N(C[C@@H](C)CN(C)C)c1ccccc1S2 | -34.7% [at 25.6 µM] (inactive) | –
8 | COc1ccc(/C=C/C(=O)c2ccc(O)cc2O)cc1 | -89.5% (inactive) | –
9 | c1ccc2c(c1)CCCc1cc(NCCN3CCOCC3)nnc1-2 | -34.1% [at 25.6 µM] (inactive) | –
10 | CC(=O)OC1CC(OC(C)=O)[C@]2(C)C(CC(=O)[C@]3(C)C2CC[C@@]2(C)C(c4ccoc4)OC(=O)C4O[C@@]423)C1(C)C (stereo not given in full) | -92.5% (inactive) | –
11 | CC(=O)CC(=O)[C@@]1(O)CC[C@@H]2[C@@H]3C=C(C)C4=CC(=O)CC[C@@H]4[C@H]3CC[C@]21C | – | 2510 nM (active)
12 | COC1C=CO[C@@]2(C)Oc3c(C)c(O)c4c(O)c(c5c(nc6cc(C)ccn65)c4c3C2=O)NC(=O)/C(C)=C\C=CC(C)C(O)[C@@H](C)C(O)C(C)[C@@H](OC(C)=O)C1C (stereo not given in full) | -57.9% (inactive) | –
13 | CC(=O)OCC(=O)[C@]1(O)C(C)CC2C3CCC4=CC(=O)C=C[C@@]4(C)[C@]3(F)C(O)C[C@@]21C (stereo not given in full) | -34.1% (inactive) | –
14 | COc1cc(OC)c2c(=O)c(O)c(-c3ccc(OC)c(OC)c3)oc2c1 | -94.5% (inactive) | –
15 | COC(=O)CC1C(C)(C)C2(O)OC34CC2C(=O)[C@@]1(C)C3CC[C@]1(C)C4=CC(=O)OC1c1ccoc1 (stereo not given in full) | -46.9% (inactive) | –
16 | C#C[C@]1(O)CC[C@@H]2[C@H]3CCc4cc(OC)ccc4[C@@H]3CC[C@@]21C | -48.9% [at 25.6 µM] (inactive) | –
17 | Clc1ccc([C@H](Cn2ccnc2)OCc2csc3c(Cl)cccc23)c(Cl)c1 | -86.8% [at 25.6 µM] (inactive) | –
18 | CC1(C)C(=O)C2C[C@]3(O)C4=CC(=O)OC(c5ccoc5)[C@]4(C)CCC3[C@](C)(C2=O)C1CC(=O)O (stereo not given in full) | -47.9% (inactive) | –
19 | Nc1nc2c(nc(Sc3ccc(Cl)cc3)n2C2OC(CO)C(O)C2O)c(=O)[nH]1 (stereo not given) | -66.9% (inactive) | –
20 | CC(=O)OCC(=O)C1CCC2C3CCC4=CC(=O)CC[C@@]4(C)C3CC[C@]12C (stereo not given in full) | – | 3160 nM (active)

Row | Structure (SMILES) | activity change, positive = activation | Potency
21 | O=c1cc(-c2ccc(O)c(O)c2)oc2ccccc12 | -79.3% (inactive) | –
22 | COC1C[C@@H](O[C@@H]2C(C)C(=O)OC(C)C(C)C(O)C(C)C(=O)[C@@]3(CO3)CC(C)C(OC3OC(C)CC(N(C)C)C3O)C2C)OC(C)[C@@H]1O (stereo not given in full) | -61% (inactive) | –
23 | COc1cc2cc3c4cc(OC)c(OC)cc4cc[n+]3c(C)c2cc1OC | – | inactive
24 | C/C(=C(/CCO)SSC[C@@H]1CCCO1)N(C=O)Cc1cnc(C)nc1N | -35.6% [at 25.6 µM] (inactive) | –
25 | CCOC(=O)C1=C(C)NC(C)=C(C(=O)OC)[C@@H]1c1cccc([N+](=O)[O-])c1 | -77.1% [at 25.6 µM] (inactive) | –
26 | Cc1cc(O)c(C=O)c2c1C(=O)Oc1c(C)c(O)c3c(c1O2)C(O)OC3=O (stereo not given) | -43.5% (inactive) | –
27 | CC1(C)CC2/C(CO)=C/C=C/[C@](C)(O)CC[C@]21O (stereo not given in full) | -71.8% (inactive) | –
28 | CC(=O)OC1CC(OC(C)=O)[C@]2(C)C(CC(OC(C)=O)[C@]3(C)C2CC[C@@]2(C)C(c4ccoc4)OC(=O)C4O[C@]432)C1(C)C (stereo not given in full) | -92.5% (inactive) | –
29 | COc1ccc2c(c1OC)C(=O)O[C@H]2C1c2c(cc3c(c2OC)OCO3)CCN1C (stereo not given in full) | – | inactive
30 | CNCCC=C1c2ccccc2C=Cc2ccccc21 | -55.7% [at 25.6 µM] (inactive) | –
31 | C#C[C@]1(O)CCC2C3CCC4=Cc5oncc5C[C@@]4(C)C3CC[C@@]21C (stereo not given in full) | -78.4% (inactive) | –
32 | COc1cc(O)cc(OC)c1OC | -33.5% (inactive) | –
33 | c1ccc2c(c1)CN1CCCC1=N2 | -31.5% (inactive) | –
34 | S=c1ccss1 | -37.3% (inactive) | –
35 | COc1ccc([C@@H]2CC(=O)c3c(O)cc(O)cc3O2)cc1O | – | inactive
36 | Nc1ccn([C@@H]2O[C@H](CO)[C@@H](OP(=O)(O)O)[C@H]2O)c(=O)n1 | -48.7% (inactive) | –
37 | CC(C)c1c(O)ccc2c1CCC1[C@@](C)(C=O)CCC[C@@]21C (stereo not given in full) | -71.5% (inactive) | –
38 | CCN(CC)CCOC(=O)[C@@H](c1ccccc1)C1CCCCC1 | -66.5% [at 25.6 µM] (inactive) | –
39 | O=c1cc(-c2ccc(O)cc2)oc2cc(O)ccc12 | -58.1% (inactive) | –
40 | C=C1CC[C@@H]2O[C@@]2(C)CC[C@H]2[C@H]1CC2(C)C | -41.8% (inactive) | –
